The nature of assay [1]: yeast TOR pathway RPL19A-GFP modulators, primary screen, cell-based, S. cerevisiae, multiplex flow cytometry (AID 1862; in the data active = percent of DMSO control GFP below about 86%;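 also: lower values mimic rapamycin by blocking the RPL19A rise seen in DMSO cells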). As to conditions: S. cerevisiae RPL19A-GFP strain, flow cytometry fluorescence, 3 h; at 10 µM; stronger effect = lower value.
A short description of assay [2]: modulators of MEP2-GFP levels in yeast, primary screen, S. cerevisiae, multiplex flow cytometry (AID 1867;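 active = GFP response, as percent of the DMSO control, above the screen-wide mean plus 3 SD, about 139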;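 also: median GFP channel fluorescence of barcode-gated MEP2-GFP cells measured by flow cytometry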). To be noted: S. cerevisiae MEP2-GFP strain, 3 h, at 10 µM, stronger effect = higher value, 100% means same as DMSO wells. (A flow cytometer gives signals particle by particle.)
Assay [3] in a line: modulators of CIT2-GFP expression in yeast, primary screen, S. cerevisiae, GFP fusion, multiplex flow cytometry (AID 1870;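 active = percent response above a set limit, the screen-wide mean plus 3 SD, cut at about 130% in these data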;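 also: barcoded CIT2-GFP strain pooled with four other GFP strains with rapamycin as positive control; median GFP fluorescence per well over plate mean of DMSO wells so 100% = DMSO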). As to conditions: 3 h, at 10 µM, stronger effect = higher value.
Assay [4] is described as follows: modulators of LAP4-GFP expression in yeast, primary screen, S. cerevisiae, multiplex flow cytometry (AID 1873;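 active = GFP signal, as percent of the solvent control, above the screen mean plus 3 SD, about 149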). To be noted: 3 h, at 10 µM, stronger effect = higher value.
Assay [5] in a line: modulators of AGP1-GFP expression in yeast TOR pathway, primary screen, cell-based, multiplex flow cytometry, S. cerevisiae (AID 1887;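 active = GFP signal above the screen-wide mean plus 3 SD, that is over about 124.5% of the solvent control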;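 also: AGP1-GFP fusion strain of S. cerevisiae within a five-strain barcoded multiplex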). As to conditions: 3 h, at 10 µM, stronger effect = higher value.
A short description of assay [6]: inhibitors of CD8+ T cell-vesicle binding, pilot screen, LFA-1/ICAM-1 modulator project, MLPCN validation set, flow cytometry (AID 2523).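 As to vesicle binding response: mean PE anti-B7-1 fluorescence of CD8+ cells relative to row control; 100% = QL9-loaded vesicles with DMSO vehicle in the same plate row.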 As to conditions: 2C mouse CD8+ T cells, at 7 µM, stronger effect = lower value; double positive events: measured here: CD8+/vesicle+ event percentage.
The target of assay [7] is Integrin beta-1 (Homo sapiens) + Integrin alpha-4 (Homo sapiens) (UniProt P13612+P05556). The experiment in a line: inhibition of HUTS-21 binding to VLA-4, pilot screen, VLA-4 allosteric modulator project, U937 cells, HUTS-21 mAb, flow cytometry, validation set (AID 2674;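 active = inhibition above 50%, about 3 SD of the validation set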;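 also: antibody binding induced by the VLA-4 ligand LDV present at three times its Kd; 0% = LDV ligand with antibody and no compound and 100% = antibody without LDV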). As to conditions: HUTS-21 LIBS mAb binding, at 6.7 µM, stronger effect = higher value, binding induced by LDV ligand.

Assay [8] can be described thus: superoxide lowering in aged yeast cells, pilot screen, validation compound set (AID 2706;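 active = superoxide response below 65% of plate, a cut near 3 SD across the whole screen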;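 also: yeast exposed to compound for one week at 30 degrees C before staining; 100% = mean of all compound wells on the same plate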). To be noted: S. cerevisiae aging, superoxide DHE fluorescence; at 10 µM, stronger effect = lower value.
Assay [9] concerns the target Beta-adrenergic receptor kinase 1 (Homo sapiens) (UniProt P25098). The experiment in a line: GRK2 binders displacing RNA aptamer, biochemical, validation, human GRK2, bead flow cytometry (AID 488806;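 active = aptamer binding inhibition above 30%, about 3 SD of noise from non-fluorescent compounds; inactive = inhibition at or below 30%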). As to conditions: bead-bound GRK2, FAM-aptamer displacement, at 10 µM, stronger effect = higher value.
The target of assay [10] is AP-2 complex subunit beta (Homo sapiens) (UniProt P63010). The experiment in a line: inhibitors of arrestin peptide binding to AP2, pilot screen, biochemical, validation set, GST-AP2 beads, flow cytometry (AID 504541;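 active = inhibition above 54%, about 3 SD of non-fluorescent compounds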;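 also: AP2 carries R879A mutation and is captured from E. coli lysate; bead-bound FITC arrestin peptide fluorescence measuring arrestin peptide binding to AP2; 0% = DMSO wells and 100% = excess unlabeled arrestin peptide control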). To be noted: FITC arrestin peptide, at 10 µM, stronger effect = higher value, AP2 beta2 appendage fragment, R879A mutant.
Assay [11] is described as follows: yeast V-ATPase proton transport modulators, S. cerevisiae, pHLuorin, HTS validation (AID 504600; in the data active = response above about 15%;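 also: plate controls were DMSO for no effect and reference compound for full effect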). To be noted: S. cerevisiae pHLuorin cytosolic pH, at 10 µM, stronger effect = higher value.
In assay [12] the test system is anti-desmoglein-3 scFv antibody binding to human DSG3. The experiment in a line: inhibitors of anti-DSG3 scFv binding to DSG3, pilot screen, biochemical, validation compound set, bead-based, flow cytometry (AID 588368;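 active = binding below the plate cutoff, the plate median minus 3 SD, with a reading above zero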;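 also: signal is the median channel fluorescence of bead-bound GFP antibody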). As to conditions: Protein G beads, DSG3-Fc, scFv-GFP binding, at 10 µM, stronger effect = lower value.
A short description of assay [13]: inhibitors of fungal efflux pumps CDR1, CDR2, MDR1, pilot screen, validation compound set, multiplex, phenotypic (AID 588506;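 active = efflux inhibition above 0.42, the validation set average plus 4 SD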;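 also: Nile Red retained in cells so higher fluorescence means more efflux inhibition; 0 = negative control wells and 1 = enniatin B 25 µM full block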). As to conditions: S. cerevisiae pump-expressing triplex, Nile Red efflux flow cytometry; at 10 µM; stronger effect = higher value; the pumps come from Candida albicans.
Assay [14] concerns the target ATP-binding cassette sub-family B member 6 (Homo sapiens) (UniProt Q9NP58). Nature of the assay: ABCB6 transporter inhibitors, pilot screen, K562-ABCB6 cells, flow cytometry, validation set (AID 588550;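 active = inhibition above the screen-wide mean plus 3 SD, about 51%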;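 also: 0% = DMSO wells and 100% = benzethonium chloride 70 µM positive control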). As to conditions: K562-ABCB6 porphyrin accumulation, 1 h, at 10 µM, stronger effect = higher value.
The nature of assay [15]: promoters of myeloid differentiation in arrested cells, primary screen, cell-based, GFP/MAC1 double positive, flow cytometry, validation set (AID 588685;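 active = differentiation response of at least 50%, scaled between solvent and reference control, from cells with both markers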;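 also: compound exposure lasts four days before antibody staining and flow analysis; 0% = DMSO wells and 100% = 5 µM fulvestrant positive control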). To be noted: ER-HoxA9 marrow cells, stronger effect = higher value, normalized: vehicle 0, fulvestrant 100.

SMILES strings stand for the structures. Results filed as inconclusive are left out. Calls of active or inactive are those of the source.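 The calls were made as follows, unless noted: active = response below a set limit, under 55% cells CD8-positive and vesicle-bound, and CD8 cells' 90th-percentile brightness under 279; inactive = the rest.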

Sequence of AP-2 complex subunit beta (Homo sapiens) (P63010 whole entry, looked up, the tested form may be a part, one chain of several): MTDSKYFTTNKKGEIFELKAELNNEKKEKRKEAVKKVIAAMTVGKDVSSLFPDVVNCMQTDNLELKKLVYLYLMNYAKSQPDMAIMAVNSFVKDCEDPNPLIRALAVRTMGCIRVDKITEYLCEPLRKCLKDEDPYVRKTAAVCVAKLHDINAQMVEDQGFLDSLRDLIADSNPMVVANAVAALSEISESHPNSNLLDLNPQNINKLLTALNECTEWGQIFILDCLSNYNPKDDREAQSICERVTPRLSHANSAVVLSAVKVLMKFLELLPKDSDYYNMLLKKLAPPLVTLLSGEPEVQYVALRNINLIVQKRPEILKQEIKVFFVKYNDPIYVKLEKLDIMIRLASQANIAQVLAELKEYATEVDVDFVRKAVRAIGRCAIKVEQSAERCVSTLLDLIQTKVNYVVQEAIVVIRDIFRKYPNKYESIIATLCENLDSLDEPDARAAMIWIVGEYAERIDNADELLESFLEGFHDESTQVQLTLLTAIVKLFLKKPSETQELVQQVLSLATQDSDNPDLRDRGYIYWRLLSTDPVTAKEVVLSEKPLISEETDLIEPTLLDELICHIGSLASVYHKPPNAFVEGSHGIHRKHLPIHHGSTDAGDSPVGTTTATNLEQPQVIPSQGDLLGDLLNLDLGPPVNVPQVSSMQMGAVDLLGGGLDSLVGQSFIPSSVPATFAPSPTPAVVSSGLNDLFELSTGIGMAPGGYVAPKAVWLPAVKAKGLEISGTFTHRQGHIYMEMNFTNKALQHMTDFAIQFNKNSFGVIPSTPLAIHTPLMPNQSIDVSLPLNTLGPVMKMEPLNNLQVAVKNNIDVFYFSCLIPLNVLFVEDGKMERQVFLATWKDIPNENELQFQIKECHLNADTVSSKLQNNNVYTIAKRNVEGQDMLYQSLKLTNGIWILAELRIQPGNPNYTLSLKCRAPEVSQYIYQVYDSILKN
Sequence of ATP-binding cassette sub-family B member 6 (Homo sapiens) (Q9NP58 whole entry, looked up): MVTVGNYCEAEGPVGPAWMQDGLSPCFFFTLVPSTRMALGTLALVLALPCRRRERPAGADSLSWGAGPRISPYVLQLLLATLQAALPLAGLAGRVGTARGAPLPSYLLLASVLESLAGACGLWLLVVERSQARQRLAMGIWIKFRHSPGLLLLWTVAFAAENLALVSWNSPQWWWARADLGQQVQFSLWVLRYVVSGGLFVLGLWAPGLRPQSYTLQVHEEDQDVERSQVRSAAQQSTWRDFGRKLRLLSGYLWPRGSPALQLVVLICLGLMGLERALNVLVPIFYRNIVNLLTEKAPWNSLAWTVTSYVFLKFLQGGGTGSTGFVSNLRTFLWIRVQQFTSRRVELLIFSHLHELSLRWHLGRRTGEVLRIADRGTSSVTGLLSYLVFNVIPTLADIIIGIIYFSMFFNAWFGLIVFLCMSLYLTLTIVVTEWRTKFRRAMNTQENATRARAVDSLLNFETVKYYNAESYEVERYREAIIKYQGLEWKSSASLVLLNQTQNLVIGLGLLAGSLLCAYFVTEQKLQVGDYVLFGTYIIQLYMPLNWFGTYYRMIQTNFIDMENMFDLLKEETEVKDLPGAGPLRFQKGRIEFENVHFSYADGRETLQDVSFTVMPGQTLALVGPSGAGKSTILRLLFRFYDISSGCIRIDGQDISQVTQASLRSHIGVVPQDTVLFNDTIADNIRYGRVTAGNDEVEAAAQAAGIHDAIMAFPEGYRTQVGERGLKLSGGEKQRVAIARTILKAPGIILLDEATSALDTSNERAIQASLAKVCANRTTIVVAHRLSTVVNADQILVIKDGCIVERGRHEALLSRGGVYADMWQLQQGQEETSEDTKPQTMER
Sequence of Beta-adrenergic receptor kinase 1 (Homo sapiens) (P25098 whole entry, looked up): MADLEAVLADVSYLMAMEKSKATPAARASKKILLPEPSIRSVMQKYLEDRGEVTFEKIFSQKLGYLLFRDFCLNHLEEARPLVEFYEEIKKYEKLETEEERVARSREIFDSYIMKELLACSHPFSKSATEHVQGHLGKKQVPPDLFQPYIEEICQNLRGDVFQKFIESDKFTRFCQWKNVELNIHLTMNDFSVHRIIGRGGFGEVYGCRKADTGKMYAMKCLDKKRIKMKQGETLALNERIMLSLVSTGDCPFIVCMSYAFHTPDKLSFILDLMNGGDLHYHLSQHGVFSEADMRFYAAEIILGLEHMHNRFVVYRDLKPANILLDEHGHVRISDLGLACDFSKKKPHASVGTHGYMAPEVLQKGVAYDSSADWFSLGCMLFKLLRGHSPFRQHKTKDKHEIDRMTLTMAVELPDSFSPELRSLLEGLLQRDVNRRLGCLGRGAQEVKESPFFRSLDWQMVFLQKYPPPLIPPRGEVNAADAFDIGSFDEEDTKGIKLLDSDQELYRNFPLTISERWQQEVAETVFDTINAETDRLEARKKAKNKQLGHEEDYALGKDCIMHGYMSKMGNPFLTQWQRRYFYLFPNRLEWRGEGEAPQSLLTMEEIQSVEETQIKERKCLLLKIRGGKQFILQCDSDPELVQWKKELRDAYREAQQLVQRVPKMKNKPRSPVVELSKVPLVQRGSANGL
Sequence of Integrin beta-1 (Homo sapiens) + Integrin alpha-4 (Homo sapiens) (P05556 whole entry, looked up): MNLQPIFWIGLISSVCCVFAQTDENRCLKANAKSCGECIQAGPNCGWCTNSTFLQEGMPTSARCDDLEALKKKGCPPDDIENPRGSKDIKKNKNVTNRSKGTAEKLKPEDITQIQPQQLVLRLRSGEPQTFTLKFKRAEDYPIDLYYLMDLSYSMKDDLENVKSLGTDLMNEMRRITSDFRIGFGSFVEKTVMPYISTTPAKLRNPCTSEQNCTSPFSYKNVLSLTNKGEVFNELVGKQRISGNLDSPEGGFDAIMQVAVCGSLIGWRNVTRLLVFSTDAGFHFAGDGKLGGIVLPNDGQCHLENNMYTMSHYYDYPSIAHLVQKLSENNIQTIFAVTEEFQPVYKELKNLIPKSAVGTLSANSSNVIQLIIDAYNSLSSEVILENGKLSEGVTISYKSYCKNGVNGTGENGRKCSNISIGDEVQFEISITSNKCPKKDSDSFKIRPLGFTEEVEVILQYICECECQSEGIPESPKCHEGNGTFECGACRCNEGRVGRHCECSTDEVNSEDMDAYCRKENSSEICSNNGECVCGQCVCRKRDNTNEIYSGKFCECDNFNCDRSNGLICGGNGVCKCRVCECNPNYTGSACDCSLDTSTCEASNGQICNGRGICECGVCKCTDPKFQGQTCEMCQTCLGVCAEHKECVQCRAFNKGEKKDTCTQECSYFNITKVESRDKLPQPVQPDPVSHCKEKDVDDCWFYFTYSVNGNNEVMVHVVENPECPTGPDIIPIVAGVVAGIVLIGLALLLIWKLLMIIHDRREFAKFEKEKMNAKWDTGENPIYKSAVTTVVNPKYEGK
Sequence of Integrin beta-1 (Homo sapiens) + Integrin alpha-4 (Homo sapiens) (P13612 whole entry, looked up): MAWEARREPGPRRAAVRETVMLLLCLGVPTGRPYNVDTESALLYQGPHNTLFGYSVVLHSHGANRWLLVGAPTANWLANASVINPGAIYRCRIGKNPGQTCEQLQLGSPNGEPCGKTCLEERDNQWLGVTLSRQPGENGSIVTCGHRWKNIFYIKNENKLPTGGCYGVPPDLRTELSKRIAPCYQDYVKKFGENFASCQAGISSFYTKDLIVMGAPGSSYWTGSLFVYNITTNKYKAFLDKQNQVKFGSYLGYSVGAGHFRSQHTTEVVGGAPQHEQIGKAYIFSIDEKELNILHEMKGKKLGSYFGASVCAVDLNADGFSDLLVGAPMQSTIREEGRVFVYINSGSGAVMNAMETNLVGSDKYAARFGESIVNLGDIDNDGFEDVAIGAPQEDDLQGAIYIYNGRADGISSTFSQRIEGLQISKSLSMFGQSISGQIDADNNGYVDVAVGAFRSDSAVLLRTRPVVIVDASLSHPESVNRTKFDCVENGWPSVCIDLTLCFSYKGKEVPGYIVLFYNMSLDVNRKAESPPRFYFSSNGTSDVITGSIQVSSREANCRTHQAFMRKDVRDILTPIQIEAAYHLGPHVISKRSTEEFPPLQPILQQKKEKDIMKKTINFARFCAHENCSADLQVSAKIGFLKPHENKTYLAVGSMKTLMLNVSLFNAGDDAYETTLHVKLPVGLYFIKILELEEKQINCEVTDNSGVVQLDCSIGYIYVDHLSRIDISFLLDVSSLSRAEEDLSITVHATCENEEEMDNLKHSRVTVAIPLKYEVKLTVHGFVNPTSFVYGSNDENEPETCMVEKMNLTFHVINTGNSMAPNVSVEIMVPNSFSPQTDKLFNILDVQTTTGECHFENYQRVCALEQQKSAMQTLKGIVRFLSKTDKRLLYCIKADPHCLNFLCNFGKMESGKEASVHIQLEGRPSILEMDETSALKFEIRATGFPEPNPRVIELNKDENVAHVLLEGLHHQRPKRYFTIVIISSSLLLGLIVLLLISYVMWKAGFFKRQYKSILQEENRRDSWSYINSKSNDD

For the compound `CC(=O)O[C@]1(C(C)=O)CC[C@H]2[C@@H]3C=C(Cl)C4=CC(=O)CC[C@]4(C)[C@H]3CC[C@@]21C`, the percent of DMSO control GFP in assay [1] is 99.3% (inactive). Also, the GFP response vs DMSO is 89.7% (inactive) in assay [2] and 84.3% (inactive) in assay [4]. In addition, the percent response of DMSO control in assay [3] was 102% (inactive). In addition, the GFP response, % of DMSO in assay [5] was 97.2% (inactive). In [6], this compound yielded a double positive events of 48.7%. Further, the vesicle binding response in assay [6] is 201% (inactive). For the same compound, the inhibition was -20.8% (inactive) in assay [7], -12.8% (inactive) in [10] and 9% (inactive) in assay [14]. The superoxide response (% of plate) in assay [8] is 108% (inactive). Further, the aptamer binding inhibition in [9] is -1% (inactive). Moreover, in assay [11], the response was -0.6% (inactive). For the same compound, in assay [12], the binding (% of control) is 105% (inactive). Moreover, in assay [13], the efflux inhibition (fraction of control) is -0.12 (inactive). The differentiation response in [15] was -9.89% (inactive).
With `CC#C[C@]1(O)CC[C@H]2[C@@H]3CCC4=CC(=O)CCC4=C3[C@@H](c3ccc(N(C)C)cc3)C[C@@]21C`, the percent of DMSO control GFP in [1] was 103% (inactive). Also, the GFP response vs DMSO in assay [2] was 103% (inactive); in assay [4], 87.3% (inactive). Also, in [3], the percent response of DMSO control was 110% (inactive). Further, the GFP response, % of DMSO in assay [5] is 102% (inactive). The double positive events in [6] is 56.3%. In assay [6], the vesicle binding response is 187% (inactive). Also, the inhibition in assay [7] is -10.5% (inactive); in assay [10], 25.2% (inactive); in [14], 3% (inactive). In addition, the superoxide response (% of plate) in assay [8] was 94.9% (inactive). In assay [9], the aptamer binding inhibition was 9% (inactive). In assay [11], the response was 0.03% (inactive). For the same compound, the binding (% of control) in [12] was 94.6% (inactive). The efflux inhibition (fraction of control) in assay [13] is -0.16 (inactive). Also, in assay [15], the differentiation response was -16.4% (inactive).
Regarding `CC(C)OC(=O)CC1C(=O)NCCN1C(=S)NC(=O)c1cccs1` (stereo not given), the percent of DMSO control GFP in assay [1] was 98.1% (inactive). The GFP response vs DMSO in assay [2] was 86.7% (inactive); in [4] it was 98.4% (inactive). The percent response of DMSO control in assay [3] is 107% (inactive). Further, the GFP response, % of DMSO in [5] is 107% (inactive). In assay [6], this compound gave a double positive events of 63.2%. The vesicle binding response in [6] was 190% (inactive). The inhibition in [7] is 10% (inactive); in assay [10], -4.49% (inactive); in assay [14], 8% (inactive). For the same compound, in [8], the superoxide response (% of plate) was 87.2% (inactive). In assay [9], the aptamer binding inhibition is -2% (inactive). In addition, the response in assay [11] is 2.24% (inactive). In assay [12], the binding (% of control) was 104% (inactive). The efflux inhibition (fraction of control) in assay [13] was -0.2 (inactive). The differentiation response in [15] is 0% (inactive).
In the case of `CCc1cc(=O)oc2cc(C)c(CN3CCCC(C)C3)c(O)c12` (stereo not given), in [1], the percent of DMSO control GFP was 102% (inactive). Also, the GFP response vs DMSO in assay [2] was 103% (inactive); in assay [4], 84.3% (inactive). Further, the percent response of DMSO control in [3] is 103% (inactive). In addition, the GFP response, % of DMSO in [5] is 94.9% (inactive). In addition, the double positive events in [6] was found to be 52.2%. In assay [6], the vesicle binding response was 161% (inactive). Also, the inhibition is -5.84% (inactive) in [7], 26.7% (inactive) in assay [10] and 5% (inactive) in assay [14]. Also, the superoxide response (% of plate) in assay [8] was 105% (inactive). In addition, the aptamer binding inhibition in [9] was 2% (inactive). The response in [11] was -0.18% (inactive). Further, the binding (% of control) in [12] was 73.4% (inactive). Moreover, in assay [13], the efflux inhibition (fraction of control) is 0.18 (inactive). The differentiation response in [15] was -18% (inactive).
Regarding `CCOc1ccc(C(=O)/C=C/c2cc(OC)c(OC)c(OC)c2)cc1`, the percent of DMSO control GFP in assay [1] was 97.1% (inactive). The GFP response vs DMSO in assay [2] and in [4] was 105% (inactive) in each case. In addition, in [3], the percent response of DMSO control is 92% (inactive). For the same compound, in assay [5], the GFP response, % of DMSO was 89.4% (inactive). Besides, the double positive events in assay [6] worked out at 54.7%. Further, the vesicle binding response in assay [6] is 209% (inactive). Also, the inhibition is -0.24% (inactive) in assay [7], 4.7% (inactive) in assay [10] and 4% (inactive) in assay [14]. The superoxide response (% of plate) in assay [8] was 91.6% (inactive). The aptamer binding inhibition in assay [9] is -3% (inactive). In addition, the response in [11] was 1.41% (inactive). Besides, in [12], the binding (% of control) is 104% (inactive). In [13], the efflux inhibition (fraction of control) was 0.25 (inactive). Also, the differentiation response in assay [15] is 40.2% (inactive).

The term inhibition denotes the relative decrease from the control value, in per cent.

For the origin of these results see PubChem BioAssay.
